Out of some 410,000 compounds screened, about 18,000 (4.4%) were called active. Not shown: some 7% with an inconclusive outcome. The entries come from a sample that favours actives as a whole. Values without a mark were called inactive. Rule as the data show it: active = activity change below about -60%; inconclusive = no clear call, values can overlap the other calls; inactive = above about -39%.
Test: qHTS Assay for inhibitors of the human cytomegalovirus (HCMV)
Conditions: HFF cells, HCMV-luciferase reporter, 72 h; at 57.5 µM; stronger effect = lower value
How it was run: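 Two compound doses tested in HFFs infected with HCMV-luciferase, MOI 1 PFU/cell, 72 h at 37C. Lysate luminescence read with OneGlo; data normalized against buffer-only and 10uM Salinomycin inhibitor controls.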
Compound CCC(CC)c1nn2cc(-c3ccccc3)nc2s1 has an activity change, negative = inhibition of -21.9%.
For O=C1OCC2=C1C(c1ccc(Cl)cc1)c1cc3c(cc1O2)OCO3 (stereo not drawn), the activity change, negative = inhibition was 37.6%.
With CCC(C)(C)n1nnnc1C(c1ccc(OC)c(OC)c1)N1CCN(C(=O)c2ccco2)CC1 (stereo not drawn) the activity change, negative = inhibition was -20.3%.
With O=C1C=C(c2ccc(Cl)cc2)C(=O)N1Nc1ccccc1 the activity change, negative = inhibition was -97.6% (active).
In the case of CCC(CC)NC(=O)/C=C/c1cccc([N+](=O)[O-])c1, the activity change, negative = inhibition is reported as -60.1% (active).
In the case of Cc1ccc(C(NC(=O)C2CCN(CCOc3ccc(Cl)cc3Cl)CC2)c2ccccn2)cc1 (stereo not drawn), the activity change, negative = inhibition is reported as 23.2%.
For Cc1ccc(Cn2c(=O)n(-c3ccc(C)cc3)c(=O)c3c2c2cc(C)ccc2n3C)cc1, the activity change, negative = inhibition was 5.49%.
For Cc1ccc(C)c(N2CCN(C(=O)CCc3c(C)nc4c(c3C)c(=O)n(C)c(=O)n4C)CC2)c1, the activity change, negative = inhibition was -21.4%.
Compound Cc1ccc(Nc2nnc(-c3ccc(C)c(S(=O)(=O)N4CCCCC4)c3)c3ccccc23)cc1 has an activity change, negative = inhibition of -7.76%.
With CCOc1ccc(N2C(=O)CC(N(CCc3ccc(OC)c(OC)c3)C(=S)Nc3ccccc3)C2=O)cc1 (stereo not drawn) the activity change, negative = inhibition was -67.5% (active).
For COc1ccc(NC(=O)C(C)SCc2ccccc2)cc1 (stereo not drawn), the activity change, negative = inhibition was -10.8%.
In the case of COC(=O)c1ccc(NC(=O)CSc2n[nH]c(-c3ccccc3)n2)cc1, the activity change, negative = inhibition is reported as 16.1%.
With COc1ccc(CCNc2cc(N3CCN(C(=O)c4ccccc4OC)CC3)ccc2[N+](=O)[O-])cc1OC the activity change, negative = inhibition was -94% (active).
O=C(CCNC(=O)c1ccccc1)NN=Cc1ccc(Br)o1 gave an activity change, negative = inhibition of -13.4%.
With Cc1cc2nn(-c3ccc(Cl)cc3)nc2cc1NC(=O)C(C)C the activity change, negative = inhibition was -64.3% (active).
Cc1ccc(N(C)C(=O)C2CCN(S(=O)(=O)c3ccc4c(c3)CCCN4C(=O)C3CCC3)CC2)cc1 gave an activity change, negative = inhibition of 8.58%.
In the case of CSc1nnc(NC(=O)c2nc(S(=O)(=O)Cc3ccc(C)cc3)ncc2Cl)s1, the activity change, negative = inhibition is reported as -102% (active).
COc1ccc(C)cc1NC(=O)CCc1c(C)nn(-c2ccc(N3CCOCC3)nn2)c1C showed an activity change, negative = inhibition of 39.1%.
With CCOc1ccc(CNCCSc2nnnn2C)cc1 the activity change, negative = inhibition was -12.8%.
CSc1ccc(CNCCN2CCOCC2)cc1 gave an activity change, negative = inhibition of 0%.
In the case of Cc1nnsc1C(=O)N/N=C/c1cccc(C(F)(F)F)c1, the activity change, negative = inhibition is reported as -22.9%.
For COc1ccc(C)cc1-n1nnnc1SCC(=O)c1cc(C)n(Cc2ccco2)c1C, the activity change, negative = inhibition was 39.6%.
With N#C[C@]1(S(=O)(=O)c2ccccc2)C[C@@H]2ON=C(c3cccc(Br)c3)[C@@H]2C1 the activity change, negative = inhibition was -79.5% (active).
In the case of CC(CNC(=O)c1nnc(Cc2cccc(F)c2)o1)c1ccccc1 (stereo not drawn), the activity change, negative = inhibition is reported as -15.6%.
For Cc1cccc(C(=O)Nc2ccc(-c3nc4ccccc4s3)c(C)c2)c1, the activity change, negative = inhibition was 55.1%.
CCc1ccc(C2CC(=O)c3c([nH]c(C(=O)OCc4ccc(C)cc4)c3C)C2)cc1 (stereo not drawn) showed an activity change, negative = inhibition of -27.1%.
With CCCNC(=O)c1ccc(N2CCC3(CC2)CC(c2ccc(Cl)cc2)=NO3)c([N+](=O)[O-])c1 the activity change, negative = inhibition was -72.5% (active).
For COc1ccccc1C(=O)COC(=O)CNS(=O)(=O)c1ccc(NC(C)=O)cc1, the activity change, negative = inhibition was 5.34%.
With CC(=O)NN1C(=O)c2ccccc2NC1c1ccccc1 (stereo not drawn) the activity change, negative = inhibition was 44.7%.
CC1CCN(C(=O)Cn2c(=O)n(-c3ccc(Cl)cc3)c(=O)c3c4c(sc32)CCC4)CC1 showed an activity change, negative = inhibition of 3.05%.
Work on CCCn1c(=N)c(C(=O)NCc2ccccc2)cc2c(=O)n3cccc(C)c3nc21 yielded an activity change, negative = inhibition of -7.61%.
Cc1ccccc1NC(=O)Cn1cc(C(=O)c2cccs2)c2ccccc21 gave an activity change, negative = inhibition of -22.9%.
With CCN(CC)S(=O)(=O)c1cccc(NC(=O)c2ccc(S(=O)(=O)N3CCCC3)cc2)c1 the activity change, negative = inhibition was -65.5% (active).
CCCSC1=C(C#N)C(c2ccccc2C)C(C(=O)OC)C(=O)N1 (stereo not drawn) gave an activity change, negative = inhibition of -10.3%.
For Cc1ccc(NC(=O)CN(C)C(=O)c2ccc(Cl)c(S(=O)(=O)NCc3ccco3)c2)cc1, the activity change, negative = inhibition was -35%.
Work on COc1ccc(-c2cc(NC=O)c3ncc(-c4cccc(C(=O)N(C)C)c4)n3c2)c(OC)c1 yielded an activity change, negative = inhibition of 40.1%.
Work on CCOC(=O)c1c(NC(=O)COc2cc(C)ccc2C(C)C)sc(C)c1C yielded an activity change, negative = inhibition of 12.8%.
Compound O=C(Nc1ccccc1C(=O)N1CCOCC1)c1ccc(CSc2ccccc2)cc1 has an activity change, negative = inhibition of -24.2%.
In the case of O=C(NCCCNC(=O)NC1CCCCC1)NC1CCCCC1, the activity change, negative = inhibition is reported as -14.1%.
With CSc1nn(Cc2cccc(C)c2)c(N)c1S(=O)(=O)c1ccccc1 the activity change, negative = inhibition was -39.1%.
Compound CC(=O)c1cccc(NC(=O)CSc2nc3c(c(=O)[nH]2)CCC3)c1 has an activity change, negative = inhibition of -2.89%.
NNc1cccc(C=Cc2ccccc2)cc1=O gave an activity change, negative = inhibition of 34%.
For Cc1ccccc1-n1c(=O)c2ccccc2n(Cc2ccc(F)cc2)c1=O, the activity change, negative = inhibition was -13.5%.
With CCOc1cccc(CC(=O)N2CCc3c([nH]c4ccccc34)C2c2ccc(OC)cc2)c1OCC (stereo not drawn) the activity change, negative = inhibition was 31.4%.
With O=C1NC(=O)C2C1C(c1ccc([N+](=O)[O-])cc1)=NN2Cc1ccccc1 (stereo not drawn) the activity change, negative = inhibition was -71.6% (active).
In the case of CSc1oc(-c2cccs2)nc1S(=O)(=O)c1ccc(Br)cc1, the activity change, negative = inhibition is reported as 29.5%.
With CCOC(=O)c1cccc(NS(=O)(=O)c2cn(C)c(C)n2)c1 the activity change, negative = inhibition was 2.44%.
In the case of COC(=O)c1c(C)[nH]c(C(=O)/C=C/c2ccc(Cl)cc2)c1C, the activity change, negative = inhibition is reported as -85.4% (active).
Work on Cc1nn(C)c(C)c1CN(C(=O)CCc1nnc(Cc2c[nH]c3ccccc23)o1)C(C)C yielded an activity change, negative = inhibition of 9.02%.
Cn1nccc1NS(=O)(=O)c1ccc(F)cc1 showed an activity change, negative = inhibition of 19.9%.
With COc1ccc(CNc2nc(-c3ccc(Cl)cc3)nn2S(=O)(=O)c2ccc(C)cc2)cc1 the activity change, negative = inhibition was 9.27%.
For CCC(=O)Nc1ccc(C(=O)CSc2nnc(CNc3ccc(Cl)cc3)o2)cc1OC, the activity change, negative = inhibition was -87.9% (active).
Compound Cc1ccccc1-c1nc(SCC(=O)N(C)c2ccccc2)c2c(=O)n(C)c(=O)n(C)c2n1 has an activity change, negative = inhibition of 27.2%.
In the case of CC(=O)c1cccc(NC(=O)c2nc(-c3ccccc3)n(-c3cccc(C)c3)n2)c1, the activity change, negative = inhibition is reported as -18.5%.
With COCCNc1ncnc2c1c(-c1ccccc1)cn2-c1ccc(C)c(Cl)c1 the activity change, negative = inhibition was -33.4%.
In the case of CCCCCCCCn1c2c(c(=N)c3c1CCC3)CCCC2, the activity change, negative = inhibition is reported as -99.4% (active).
Compound Cc1ccc(Oc2cc(NC(=O)CCCn3nc(C)c([N+](=O)[O-])c3C)cc([N+](=O)[O-])c2)cc1 has an activity change, negative = inhibition of 3.84%.
Compound COc1ccc(CNCCc2c[nH]c3ccccc23)cc1OC has an activity change, negative = inhibition of 4.34%.

From PubChem BioAssay AID1259415 (National Center for Advancing Translational Sciences (NCATS), 2018)
% is scaled to controls: 0 for no effect and ±100 for the full control effect.
